The results in this text go back to PubChem BioAssay AID504707 (The Scripps Research Institute Molecular Screening Center, 2011).

Each structure is given as a SMILES string. About 280 (0.082%) of roughly 340,000 compounds were called active. This is one part of a sample in which actives are shown more often than they occur.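 Rule for the calls: active = percent activation above the mean of all tested compounds plus 3 SD (cut at about 19% in these data); inactive = the rest.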

The experiment deals with cAMP-dependent protein kinase type I-alpha regulatory subunit (Bos taurus) + cAMP-dependent protein kinase catalytic subunit beta (Mus musculus) (UniProt P00514+P68181). Kind of experiment: activators of PKA-R1A holoenzyme, primary screen, biochemical, fluorescence polarization, Cy5-IP20, bovine R1A, mouse PKAc (AID 504707).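 Note: higher means more PKAc released from R1A so a rise in polarization.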 The settings on record: PKA-R1A dissociation, at 11.4 µM, active compounds read high, scaled: DMSO 0%, 113 µM cGMP 100%. For orientation: Polarisation of emitted light reports the rotation of a fluorescent probe.
Take `O=C(C[C@H]1C[C@@H]2c3cc(NC(=O)C4CCC4)ccc3O[C@@H]2[C@H](CO)O1)NC1CCCCC1`: the activation was -5.02% (inactive).

On to `CC(C)CC1C(=O)N(Cc2cn(Cc3ccco3)nn2)CCS(=O)(=O)N1Cc1ccc(-c2ccc(Cl)c(Cl)c2)cc1` (configuration not stated), for which the activation was -7.28% (inactive). As for `COc1ccc(S(=O)(=O)N2CCC(C(=O)NCCC(=O)Nc3ccccc3OC)CC2)cc1`, the figure is -8.6% (inactive); as for `O=C1[C@H]2[C@@H](c3ccc(C(F)(F)F)cc3)N[C@]3(CCCN(Cc4ccc(Br)cc4)C3=O)[C@H]2C(=O)N1Cc1ccccc1`, -1.26% (inactive); as for `Cc1ccc(S(=O)(=O)NN=C2CC(C)(C)CC(=O)C2(C)C)cc1`, -0.8% (inactive).

Turning to `CC(C)c1cc(C(=O)N(C)C2CCCN(Cc3ccccc3F)C2)n(C)n1` (configuration not stated), the activation is -3.3% (inactive). As for `O=C(CSc1ccc(Cl)cc1)NC1CC1`, the figure is -0.65% (inactive). As for `COc1ccc(NC(=O)c2ccc(C#CC(C)(C)O)cc2)cc1`, the figure is 23.1% (active); as for `Cn1ncc2c(NNC(=O)Cc3cccc4ccccc34)ncnc21`, -20.9% (inactive). In the case of `O=C(OCc1ccccc1)N1CCC2CC1c1ccc(-c3ccc4c(c3)OCO4)cc12` (configuration not stated), the activation is -1.02% (inactive). In the case of `O[C@@H]1C[C@H](c2ccccc2)N(Cc2cccs2)C[C@H]1n1cc(C2CC2)nn1`, the activation was 8.01% (inactive).

Consider `Cn1nnnc1NCc1ccc(Cl)c(Cl)c1`, for which the activation is -9.38% (inactive). For `Cc1cccc(C(=O)OCC(=O)Nc2sccc2C(N)=O)c1C`, the activation was 3.56% (inactive). Under `C[C@H]1CN([C@@H](C)CO)C(=O)CCCn2cc(nn2)CO[C@@H]1CN(C)C(=O)Nc1ccccc1` stands -15.3% (inactive); under `CCn1c(SCC(=O)N(C)C2CCS(=O)(=O)C2)nnc1-c1cccs1` (configuration not stated), 0.15% (inactive). `O=C(CN1CCN(S(=O)(=O)c2ccc(Cl)s2)CC1)NCc1ccc(Cl)cc1`: the activation is 6.31% (inactive). With `COCCNC(=O)CSc1nc(N)c(NC(=O)c2ccco2)c(=O)[nH]1`, the activation was 5.93% (inactive). Under `CCOc1ccc(CCNC(=O)COC(=O)c2ccc(C)c(S(=O)(=O)N3CCOCC3)c2)cc1OCC` stands -10.3% (inactive); under `CCCc1ccc(S(=O)(=O)N2CCN(C(=O)c3cc(C)on3)CC2)cc1`, 8.59% (inactive).

As for `O=S(=O)(c1ccc(Cl)s1)N1CCC2(CC1)OCCO2`, the activation is -0.53% (inactive). Under `COc1ccc([C@H]2C[C@@H](n3cc(COC(=O)c4ccccc4)nn3)[C@H](O)CN2C(=O)c2cccs2)cc1` stands -9.97% (inactive). As for `Cc1cccc(N(CC(=O)N2CCCC2)S(C)(=O)=O)c1C`, the figure is -6.73% (inactive). On to `COc1ccc(-c2ccc(CN3C(C(C)C)C(=O)N(Cc4cn(CC5CCCCC5)nn4)CCS3(=O)=O)cc2)cn1` (configuration not stated), for which the activation was 6.26% (inactive). As for `COc1ccc(C=C2CCC3C(CCCC34OCCO4)C2=O)cc1` (configuration not stated), the figure is -11.2% (inactive); as for `CC1C(=O)N(Cc2cn(CC3CCCCC3)nn2)CCS(=O)(=O)N1Cc1ccc(-c2cccc(N(C)C)c2)cc1` (configuration not stated), -4.48% (inactive); as for `COCCn1c(SCC(=O)Nc2ccc(F)cc2F)nc2c(c1=O)SCC2`, -3.58% (inactive). Under `COc1ccc(CN2C(=O)C(CC(=O)NC3CCCCC3)CC(C(=O)N3CCOCC3)=C2C)cc1` (configuration not stated) stands 1.08% (inactive); under `Cc1ccc(CCNC(=O)CN2C(=O)CSc3ccc(S(=O)(=O)N4CCOCC4)cc32)cc1`, -7.23% (inactive). For the molecule `CCN(CC)C(=O)C1=C(C)N(Cc2ccccc2)C(=O)C(CC(=O)NC(c2ccccc2)c2ccccc2)C1` (configuration not stated), the activation is -7.55% (inactive).

In the case of `O=C(CN1C(=O)NC2(CCc3ccccc32)C1=O)NC1CCCCC1` (configuration not stated), the activation was -0.6% (inactive). As for `O=C(Nc1ccc2c(c1)[C@@H]1C[C@@H](CC(=O)N3CCCCC3)O[C@@H](CO)[C@@H]1O2)NC1CCCCC1`, the figure is 19.6% (active); as for `O=C(O)C1=C(C(=O)O)C2CCC1C2`, 7.53% (inactive); as for `CC1CCC2(CC1)NC(=O)N(CC(=O)NCc1ccco1)C2=O` (configuration not stated), -3.37% (inactive). Under `O=C1CC[C@@H](C(=O)N2CSC[C@@H]2C(=O)Nc2ccc(C(F)(F)F)cc2)N1` stands 0.56% (inactive).

As to `CC(=O)Nc1ccc2c3c(ccc([N+](=O)[O-])c13)CC2`, the activation is 1.42% (inactive).

Take `CC(=NNC(N)=O)C1CC2CCC1CC2` (configuration not stated): the activation is -3.74% (inactive). As for `Cc1onc(-c2ccccc2)c1-c1nnc(COC(=O)c2ccc(N(C)C)cc2)o1`, the figure is 11.8% (inactive); as for `CCc1nc2c(=O)[nH]cnc2o1`, 12.2% (inactive); as for `NC1=CC(=O)C(=O)c2cccnc21`, 0.52% (inactive). In the case of `O[C@H]1CN(Cc2cccs2)[C@@H](c2ccc(Cl)cc2)C[C@@H]1n1cc(C2CC2)nn1`, the activation was -6.87% (inactive). As for `COc1ccc(CNc2nnnn2C)cc1`, the figure is 19.2% (active); as for `CCc1noc(C)c1C(=O)OCC(=O)c1ccc(NC(=O)CC(C)C)cc1`, -17.9% (inactive); as for `CCOC(=O)C1(O)CC(C)=NN1C(=O)c1cccc(Br)c1` (configuration not stated), -8.67% (inactive). As to `CCOc1cc(C(=O)Nc2ccc(S(=O)(=O)Nc3cnc4ccccc4n3)cc2)cc(OCC)c1OCC`, the activation was -1.58% (inactive). As for `N#Cc1ccc(OCC(=O)Nc2nc(-c3ccccn3)cs2)cc1`, the activation was 8.97% (inactive). With `COc1ccc(C(=O)Nc2ccc(-n3nncc3C(C)(C)C)cc2)cc1`, the activation is -6.01% (inactive). Under `CCc1ccccc1OCC(=O)Nc1nnc(C2CC2)s1` stands 8.59% (inactive); under `CCC(Oc1ccccc1C)C(=O)Nc1ccc(S(=O)(=O)Nc2cc(C)on2)cc1` (configuration not stated), 20.4% (active); under `NS(=O)(=O)c1ccc(CNC(=O)c2cc(S(=O)(=O)N3CCOCC3)ccc2N2CCCC2)cc1`, -1.96% (inactive). Under `CC1=C(C(=O)N2CCOCC2)CC(CC(=O)NCc2cccc3ccccc23)C(=O)N1CCC1=CCCCC1` (configuration not stated) stands -16.2% (inactive); under `CC1CN(C(=O)c2cccc(NS(=O)(=O)c3ccc(Br)cc3)c2)CC(C)O1` (configuration not stated), -7.05% (inactive); under `C[C@H]1CN([C@@H](C)CO)C(=O)CCCn2cc(nn2)CO[C@@H]1CN(C)S(=O)(=O)c1ccccc1C#N`, -3.32% (inactive). Under `CN1CCN(S(=O)(=O)c2cccc(C(=O)Nc3sccc3C#N)c2)CC1` stands -12.1% (inactive). Take `CCCCCCNC(=O)O[C@]12C[C@@H](C(=O)OC)[C@@H](C(=O)OC)C[C@@]1(O)CN(S(=O)(=O)c1ccc(C)cc1)C2`: the activation was -13.7% (inactive). As for `Cc1ccc2nc3c(cc(C(=O)NCCc4ccccc4)c(=N)n3CC3CCCO3)c(=O)n2c1` (configuration not stated), the figure is 20.5% (active); as for `COC(=O)C[C@H]1C[C@@H]2c3cc(NC(=O)Nc4ccccc4)ccc3O[C@@H]2[C@@H](CO)O1`, 1.1% (inactive).

Turning to `CCOC(=O)C1CCN(C(=O)c2ccc3c(=O)n4nc(Nc5ccccc5CC)sc4nc3c2)CC1`, the activation is -0.99% (inactive).

On to `O=C(Nc1ccc(Cl)cn1)c1ccccc1-c1ccccc1`, for which the activation is -2.35% (inactive). As for `CC(C)N(C(=O)CSc1nnc(NC2CC2)s1)c1ccccc1`, the figure is -3.79% (inactive); as for `N#Cc1ccccc1CN1C(=O)S/C(=C/c2cccn2-c2cccc(C(=O)O)c2)C1=O`, 26.4% (active); as for `O=C(NCC(F)(F)F)c1ccc(S(=O)(=O)NCCc2ccc3c(c2)OCCO3)cc1`, -0.03% (inactive).

As for `CCc1cc(C(=O)N(CC)CC(=O)Nc2c(F)cccc2F)sc1C`, the activation is 2.41% (inactive). Under `CCOC(=O)c1nc(-c2ccc3c(c2)OCO3)[nH]c1C` stands -2.48% (inactive).

As to `C[C@H](CO)N1C[C@H](C)[C@@H](CN(C)C(=O)c2cccc(F)c2)Oc2cc(-c3cncnc3)ccc2S1(=O)=O`, the activation is 0.35% (inactive). Under `CCCNC(=O)C1CC(=O)N(c2ccc(OCc3ccccc3)cc2)C1` (configuration not stated) stands 3.3% (inactive); under `Cc1ccn(C(CC(=O)c2ccc(Br)cc2)C(=O)O)n1` (configuration not stated), -7.77% (inactive); under `O=C(COC(=O)c1cccc(Cl)c1Cl)NC1CCCCCC1`, -4.58% (inactive). Consider `CCOC(=O)C1CCCN(S(=O)(=O)c2ccc3c(c2)C(C)(C)C(=O)N3C)C1` (configuration not stated), for which the activation is -3.23% (inactive).

Take `COc1cc2ccc(C(C)=O)c(O)c2cc1OC`: the activation was 4.58% (inactive). Turning to `CCN(CC)C(=O)C1=C(C)N(Cc2ccc(F)cc2)C(=O)C(CC(=O)NC2CCCC2)C1` (configuration not stated), the activation is 12.1% (inactive). With `CCCCCC(=O)N1C[C@H](O)[C@@H](n2cc(COC(=O)c3ccccc3)nn2)C[C@@H]1c1ccc(C)cc1`, the activation is 1.28% (inactive). As for `CC(OC(=O)c1cccnc1Cl)C(=O)NC1CCCCC1` (configuration not stated), the figure is 0.33% (inactive); as for `O=[N+]([O-])c1ccc(C(S(=O)(=O)Cc2ccccc2)S(=O)(=O)Cc2ccccc2)cc1`, 4.44% (inactive); as for `CC1(c2cccc(N)c2)OCCO1`, -5.54% (inactive).

With `Cc1cccn2c(=O)c3cc(C(=O)NCCN4CCOCC4)c(=N)n(Cc4cccnc4)c3nc12`, the activation is 5.89% (inactive). Under `Cc1ccccc1NC(=O)Cc1nc(COC(=O)CNC(=O)c2ccc(Cl)cc2Cl)cs1` stands 4.88% (inactive). As for `CC(C)CCNc1nc(N2CCCC2)c2c(c1C#N)CCN(C)C2`, the figure is 6.18% (inactive); as for `COc1ccc(S(=O)(=O)N(C)C[C@H]2OCc3cnnn3CCCC(=O)N([C@H](C)CO)C[C@H]2C)cc1`, 9.03% (inactive); as for `CCCC(=O)Nc1ncnc2c1ncn2[C@@H]1O[C@@H]2OP(=O)(O)OC[C@H]2[C@H]1OC(=O)CCC`, 49.2% (active).

With `O=Cc1cn(CCOc2ccc(F)cc2)c2ccccc12`, the activation was 1.87% (inactive). Under `Cc1cc(C)c2c(=O)n3c(nc2c1)C(CC(C)C)NC(=O)c1cc2ccccc2cc1-3` (configuration not stated) stands -8.23% (inactive); under `Cc1ccccc1N1CC(C(=O)Nc2nnc(SCCC3OCCO3)s2)CC1=O` (configuration not stated), -0.56% (inactive).
